TRHR ag = activates the human TRH receptor; TRHR cells, calcium flux fluo-8, FDSS agonist mode; activation, % at 2 µM; AID 493084; P34981; 0.18% of 360,000 active; further: 0% is about no effect
Target sequence (P34981 whole entry, looked up): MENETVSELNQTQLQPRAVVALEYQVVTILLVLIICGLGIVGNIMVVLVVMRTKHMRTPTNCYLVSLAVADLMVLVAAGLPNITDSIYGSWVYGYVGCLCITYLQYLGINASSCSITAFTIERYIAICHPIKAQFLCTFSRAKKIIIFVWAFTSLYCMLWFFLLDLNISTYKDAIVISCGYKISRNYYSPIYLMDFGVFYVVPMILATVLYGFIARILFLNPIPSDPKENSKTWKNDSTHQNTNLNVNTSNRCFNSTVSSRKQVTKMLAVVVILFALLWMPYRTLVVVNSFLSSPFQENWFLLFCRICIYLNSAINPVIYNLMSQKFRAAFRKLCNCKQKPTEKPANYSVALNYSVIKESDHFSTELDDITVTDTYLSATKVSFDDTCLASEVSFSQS
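TRHR-expressing cells, plated overnight in medium with 10% serum, were loaded with fluo-8 calcium dye at room temperature. After a 10 s baseline, library compound was pin-added and calcium release was recorded kinetically (ex 480/em 530) as agonist response.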
D1 agonist = human D1 receptor agonism | P21728 | HEK293 T-REx D1 cells, calcium flux, agonist mode | activation, % at 2 µM | 1% of 360,000 active | AID 504660; further: 0% is about no effect
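Inducible HEK293 T-REx D1 cells, force-coupled to calcium signalling, were plated at 4000 cells/well with tetracycline and held overnight at 30 C. After no-wash calcium dye loading, compound-evoked calcium rise over 180 s flagged agonists.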
D1 antagonist = human D1 dopamine receptor antagonism; HEK293 TREx D1 cells, calcium flux, dopamine EC80; active compounds read low; activity change, negative = inhibition, % at 10 µM; 3.2% of 360,000 active; in the data active means activity change below about -30%; further: on the % scale 0 is the no-effect control and ±100 the full control effect
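HEK293 T-REx cells expressing inducible, force-coupled D1 receptor; no-wash Ca dye, 30–90 min RT. Cmpd → 180 s read at 1 Hz → EC80 DA → 180 s read.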
TRHR PAM = allosterically enhances the human TRH receptor. enhancement, % at 2 µM. TRHR cells, fluo-8 calcium fluorescence, EC20 TRH enhancement. AID 493056. P34981. 0.66% of 360,000 active; in the data active means enhancement above about 30%; further: 0% is about no effect
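Enhancer read-out: after compound pinning and an initial kinetic agonist-mode read, an EC20 of TRH (10 nM final) was injected and fluo-8 calcium signal (Ex 480/Em 530) followed at 1 s/cycle for 100 cycles in TRHR-expressing cells.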
D1 PAM = human D1 dopamine receptor positive modulation; potentiation, % at 10 µM; P21728; HEK293 TREx D1 cells, calcium flux, dopamine EC20 potentiation; 0.036% of 360,000 active; in the data active means potentiation above about 30%; further: 0% is about no effect
Active calls of the source: *; nt = no result shown. Shown are actives, neighbours in structure and some others; about 4.6% of the full set was active somewhere. Unless noted, no stated cut-off is given here; in the data, active means activation above about 30%; inactive means the rest.

SMILES | TRHR ag | D1 agonist | D1 antagonist | TRHR PAM | D1 PAM
CCC1CCCCN1CC(C)(C)NS(=O)(=O)c1ccccc1 (centres undefined) | 0 | 2 | -44* | 0 | 5
CCOC(=O)c1ccc(NC(=O)CN2C(=O)COc3ccc(Cl)cc32)cc1 | 2 | -1 | -11 | -5 | -5
COc1cccc(C(=O)Nc2ccccc2C(=O)OCc2cc(=O)n3c(C)csc3n2)c1 | 0 | 0 | 14 | 0 | 0
Cc1ccccc1NC(=O)CSc1nc(-c2ccccc2)cn1-c1ccccc1F | 0 | 8 | 1 | -3 | -5
O=C(Nc1nncs1)c1cccc(S(=O)(=O)N2CCc3ccccc32)c1 | 0 | 0 | 12 | 33* | -4
Nc1sc2c(c1C(=O)c1ccccc1)CCCC2 | -1 | 1 | -66* | -4 | -1
CN(C(=O)Cn1nc(Cc2cccnc2)c2ccccc2c1=O)c1cccc(C(F)(F)F)c1 | 0 | 1 | -2 | -7 | -1
Cc1ccc(CN2C3CCCC2CC(NC(=O)c2ccc(C)cc2)C3)cc1 (centres undefined) | -1 | 1 | -68* | 1 | -7
CCn1cc2c(n1)-c1c(oc(C(=O)Nc3cccc(C(F)(F)F)c3)c1C)CC2 | 0 | 2 | 4 | 4 | 2
COc1ccccc1CNC(=O)C1CCN(S(=O)(=O)c2ccc(-n3cnnn3)cc2)CC1 | -1 | 5 | -39* | -2 | -7
CCSc1nc2c(c(=O)[nH]1)C(c1ccc(C)cc1)C1=C(CCCC1=O)N2 (centres undefined) | 0 | 6 | -4 | -5 | -6
Cc1ccc(NC(=O)Cn2c(=O)cnc3ccccc32)cc1S(=O)(=O)N1CCCCC1 | 0 | 5 | -8 | -4 | -6
CCN(CC)c1ccc2cc(-c3nc(-c4cccs4)no3)c(=O)oc2c1 | 124* | 278* | -28 | 13 | -4
Cc1ccc(C(=O)Nc2ccccc2Sc2ccccc2)cc1 | 0 | 4 | -8 | 0 | -6
CCOc1ccccc1C(=O)NC1CC2CCCC(C1)N2Cc1ccc(C)cc1 (centres undefined) | 0 | 3 | -51* | 3 | -12
Cc1cc(Cl)ccc1Oc1nccc(N(C)C)c1C#N | 0 | 10 | -37* | -6 | -11
COc1ccc(/C(N)=N/OC(=O)CCc2ccccc2)cc1OC | -1 | -1 | -31* | -6 | -5
CCOc1ccc(-n2c(SCC(=O)N3CCCCC3)nc3c([nH]c4ccccc43)c2=O)cc1 | 0 | 1 | 7 | -1 | 1
O=C(NCCc1ccccc1)c1cc(Sc2cccc(Cl)c2)nc2ccccc12 | 2 | 12 | -43* | -5 | -1
COc1ccc(CCNC(=O)Cn2cc(S(=O)(=O)Cc3ccc(F)cc3)c3ccccc32)cc1OC | 0 | 6 | -22 | -11 | -3
Cc1ccc(-c2nc3sc(CCNC(=O)c4ccc(Br)o4)c(C)n3n2)cc1 | 0 | 1 | nt | -1 | 0
Cc1ccc(S(=O)(=O)NCC(=O)N(CC(=O)NCc2ccco2)C2CCCC2)cc1 | 0 | 1 | -38* | -1 | -6
Cc1cc(CNC(=O)c2cccc(OC3CCN(S(=O)(=O)N(C)C)CC3)c2)on1 | 0 | 9 | -39* | 3 | -10
NNC(=O)c1ccc(N2CCc3ccccc32)c([N+](=O)[O-])c1 | 0 | 1 | -33* | -4 | -2
CN(C)CCCN(C(=O)c1ccc2c(c1)CCCC2)c1nc2cc3c(cc2s1)OCO3 | 1 | 39* | -27 | 2 | -2
SMILES | TRHR ag | D1 agonist | D1 antagonist | TRHR PAM | D1 PAM
O=C(Nc1nc2ccccc2s1)c1ccc(S(=O)(=O)N2CCCC2)cc1 | 1 | 0 | -46* | -1 | 0
CCc1nnc(NS(=O)(=O)c2ccc(NC(=S)NC(=O)c3ccc(OC)cc3)cc2)s1 | 0 | 2 | -32* | 1 | 11
S=C(NCCc1cccc(Cl)c1)NC1CCCCC1 | 1 | 7 | -38* | -10 | -2
CC(C)c1ccc(OCC(=O)NCCS(=O)(=O)N2CCN(c3ccc(F)cc3)CC2)cc1 | 0 | 3 | -4 | 3 | -1
CCCCC(CC(O)COCCC)c1n[nH]c(=S)n1-c1ccccc1 (centres undefined) | 1 | 5 | -45* | -3 | -2
O=C(CCCN1Cc2ccccc2C1)c1ccc(F)cc1 | 0 | 9 | -71* | -4 | -12
CN(C)c1ccc(/C=C(\C#N)c2nc3ccccc3c(=O)[nH]2)cc1 | 38* | 97* | -27 | -1 | 6
S=C(NCCCN1CCOCC1)N1CCN(c2nc(-c3ccccc3)cs2)CC1 | -2 | 88* | -9 | -2 | -8
C/C(=N/NC(=O)c1ccc(C)s1)c1cccnc1 | -1 | 3 | -7 | 7 | -4
COc1cccc(C(=O)N2CCN(Cc3ccccc3C(F)(F)F)CC2)c1 | 0 | 9 | -10 | 2 | -2
COc1ccc(C(=O)CN2CCN(S(=O)(=O)c3ccc(F)cc3)CC2)cc1 | 0 | 3 | -30* | -2 | -4
O=C(CCc1ccccc1)N/N=C\c1cc2c(cc1Br)OCO2 | -1 | 5 | -31* | 18 | -8
O=C(O)c1cn(-c2ccc(F)cc2)c2cc(Cl)c(F)cc2c1=O | 0 | 2 | -4 | 0 | 4
CCOC(=O)c1c(C)oc2nc(C)nc(NCCc3ccc(OCC)c(OCC)c3)c12 | -1 | 3 | -7 | -2 | -4
COc1cc(OC)c2c(c1)C(=O)OC2OC (centres undefined) | 0 | 1 | 12 | 36* | -1
CCOc1ccc2nc(N3CCC(C(=O)NCCCN4CCOCC4)CC3)sc2c1 | 0 | 1 | 4 | -2 | 1
CC1=C(c2ccc(C)cc2)S(=O)(=O)N=C1N1CCN(c2ccccc2)CC1 | -1 | 2 | 7 | -5 | 1
Cc1cccc(Nc2ncnc3onc(-c4ccc(F)cc4)c23)c1C | -2 | 2 | 4 | -7 | -2
COc1ccc(/C=C/C(=O)Nc2ccc(-c3nnc4n3CCCCC4)cc2)c(OC)c1 | 0 | 3 | -16 | 35* | 9
CCn1c(=N)n(CC(=O)c2ccc(Br)s2)c2ccccc21 | 0 | 10 | 9 | -14 | -1
FC(F)Oc1ccc(-c2csc(=Nc3cccnc3)n2CC2CCCO2)cc1 (centres undefined) | 0 | 15 | -31* | -6 | -2
CC(C)OC(=O)c1ccccc1C(=O)c1ccc(N)c([N+](=O)[O-])c1 | 0 | -1 | -34* | -4 | -5
